The text below walks through data of ChEMBL document CHEMBL4513216, “Probing the Open Global Health Chemical Diversity Library for Multistage-Active Starting Points for Next-Generation Antimalarials” (ACS Infect Dis, 2020).

Screen size: about 69,000 compounds; about 8,600 (12%) showed an effect of 50% or more. For the sample, strong results were picked, then their nearest neighbours and some compounds at random.

The assay has as its system Plasmodium berghei. Briefly: Screen against P. berghei liver stage (PbLuc), transformed with Luciferase, at 10uM. To be noted: tested at 10 uM. In kind it is functional, HepG2.
For `O=C1CN(C(=O)CC2c3ccccc3CCc3ccccc32)CCN1`, the INHIBITION is on record as 42.1%. For `CCCN(Cc1ccc(OC)nc1)Cc1ccccc1OC` the value was 37.8%; for `CCc1cc(CN(C)C(=O)c2cc(=O)[nH]c(=O)[nH]2)on1`, -34.8%; for `CC1c2ncc(COc3cccnc3)n2CCN1C(=O)Cc1ccco1` (stereo not given), -36.3%.

As to `Cc1nc(Nc2ncc(C)s2)cc(C2CCCN2)n1` (stereo not given), the INHIBITION is 67.15%. As to `CCNC(=O)c1ccc2c(c1)nc1n2CCN(C(C)C)C1`, the INHIBITION is listed as -17.2%. To `CO[C@H]1CCN(Cc2cnn(C)c2)[C@@H]2CN(Cc3ccncc3)C[C@H]12` belongs 7.31%. To `CC(C)[C@@H]1CN(C2CCN(Cc3ccccc3)CC2)C[C@H]1NS(C)(=O)=O` belongs 64.9%; to `CCN(CC(=O)NC(C)C)S(=O)(=O)N1CCCCCC1`, -12.6%.

For the compound `COc1ccc(C[C@H]2CN(c3cc(OC)ncn3)CC[C@@H]2OC)cc1`, the INHIBITION is 55.5%. To `COCCC(=O)N1CCC(c2ccc3c(NC(C)C)n[nH]c3n2)C1` (stereo not given) belongs -36.4%; to `CCc1ccc(CN2CCC(c3ccccc3C(=O)O)C2)nc1` (stereo not given), -8.66%; to `CCCN(CCc1ccccn1)C(=O)CCc1cnn(C)c1`, 65.2%. To `CN(Cc1nccs1)C1CCN(c2ncccn2)CC1` belongs 21.5%; to `CN(C)C[C@@H]1CCC[C@@H]2CN(c3cccnc3)C[C@@H]21`, -11%. To `Cc1cc(C)nc(N2CCOC(c3cc(CCO)[nH]n3)C2)n1` (stereo not given) belongs 2.99%.

Turning to `Cc1cc(C(=O)N(C)Cc2ccccc2OCC(C)C)cc(=O)[nH]1`, the INHIBITION amounted to 58.1%.

For `COc1ccc(CN2CCCCCC2c2cccs2)c(O)c1` (stereo not given), the INHIBITION is listed as 4.35%. For `COC(=O)COc1nc(C(C)C)no1` the value was 7.25%; for `CO[C@@H]1CCN(Cc2ccc(C)o2)[C@H]1Cc1ccccc1`, 3.88%. For `COc1ccc2c(c1)CCCN2Cc1nc(C)c(C)o1` the value was 19.8%; for `CNC(=O)c1cc2c(nc1NCC(C)C)CCN(S(C)(=O)=O)CC2`, -26.1%; for `CN1CCn2nc(-c3nc4ccccc4n3C)cc2C1`, 36.4%.

Take `Cc1cnn(CC(=O)NCC2(O)CCCc3ccccc32)c1` (stereo not given): the INHIBITION is 80.5%. To `Cc1cc(-c2cnc(N3CCNC(=O)C3)nc2-c2ccncc2)on1` belongs 50.8%.

For the compound `O=C(c1ccccc1F)N1C[C@H]2CCC[C@@]2(COCc2ccncc2)C1`, the INHIBITION came out at 15.4%. For `Cc1ccc(CN(C)C(=O)CN2CCCC2Cn2cncn2)cc1` (stereo not given) the value was 42.4%. For `CC(c1cccnc1)N(C)Cc1ccccn1` (stereo not given) the value was 70.4%; for `COc1ccc(C(=O)N2CC(=O)N(C3CCC3)CC(O)C2)c(OC)c1` (stereo not given), 13.9%. With `CCn1cnnc1CNC(=O)N(C)C(C)c1cccs1` (stereo not given), the INHIBITION is reported as -41.1%. Take `COCCNC(=O)c1cc2c(s1)CCN2S(C)(=O)=O`: the INHIBITION was 6.55%. As for `CC(C)CCC(=O)N1CC[C@@H]2[C@H](CC1)N(S(C)(=O)=O)CCS2(=O)=O`, the INHIBITION is -31.9%. To `Cc1noc2nc(C3CCN(Cc4ccncc4)CC3)cc(C(F)F)c12` belongs 44.9%; to `O=C(NCC1CCC2(CC1)OCCO2)c1cccc(-n2cccn2)c1`, 30.2%; to `COCC(=O)N1CCc2c(nnn2C)C1COCCN1CCCC1` (stereo not given), 29%.

`O=C(CC1CCN(CCc2ccccc2)CC1)N1CCCOCC1`: the INHIBITION is 33.2%. `COCCC(=O)N1CCC2(COCc3cnc(-c4ccccc4)nc32)C1` (stereo not given): the INHIBITION was 16.5%. Regarding `CNS(=O)(=O)c1cccc(C(C)NCc2ccncc2)c1` (stereo not given), the INHIBITION is on record as 32.9%. For `CCS(=O)(=O)CCSc1ccc(Br)cc1` the value was -59.8%. To `NC(=O)C1Cn2ccnc2C2(CCN(C(=O)NC3CCCC3)CC2)O1` (stereo not given) belongs 0.453%; to `Cn1ccnc1C(O)c1ccccc1N1CCN(Cc2ccsc2)CC1` (stereo not given), 53.75%.

Regarding `Cc1ccc(CNC(=O)N2CCOCC2C2CC2)cc1F` (stereo not given), the INHIBITION is 49.3%. To `N#Cc1ccc(N2CCCC2Cn2cccn2)nc1` (stereo not given) belongs -155%; to `Cn1cc(CN2CCc3nc4ccccc4c(=O)n3CC2)cn1`, -10.2%; to `Cc1cc(C(=O)NC2CCCOc3cc(Cl)ccc32)n(C)n1` (stereo not given), 43.6%.

In the case of `Cn1cnc2c1C(COCC1CCOCC1)CN(C1CCOCC1)C2` (stereo not given), the INHIBITION is on record as -0.569%. To `O=C(Nc1cc(C(F)(F)F)c[nH]c1=O)N1CCOCC1` belongs -31.8%; to `CN1CCCCC12Cc1ccccc1CN(C(=O)C1CCCC1)C2` (stereo not given), 8.49%.

Consider `Cc1cccnc1NC(=O)C1CSc2ncc(C)c(=O)n2C1` (stereo not given), for which the INHIBITION was -4.99%. Consider `Cc1nn(C)c(N(C)C)c1CNCCCN(C(C)C)S(C)(=O)=O`, for which the INHIBITION is on record as 6.15%. With `O=C(CS(=O)(=O)Cc1ccc(F)cc1)NC1CCCCNC1=O` (stereo not given), the INHIBITION is recorded as -90.9%. In the case of `CNCCCNC1CCN(c2ccc(-n3ccnc3)cc2)CC1`, the INHIBITION came out at -7.2%. Consider `CN(C)CCCNC(=O)c1cnc(Cc2ccc(F)cc2)s1`, for which the INHIBITION is 73.1%. For `NC1(CN2CCOCC2)CCCCC1` the value was 8.12%; for `Cn1nc(CNC(=O)CC#N)c2c1CN(CC1CC1)CC2`, 16.9%; for `Cc1ccc(-c2c(-c3ccccc3)ncn2CCCN2CCOCC2)o1`, 20.1%. For `Cc1occc1CNC(=O)N1CCC(Cc2cnn(C)c2)C1` (stereo not given) the value was -24.15%; for `CCNc1ncc(-c2cc(-c3ccn(C)c3)nc(N)c2C#N)cn1`, 36%. With `Cc1ccc(NC(=O)Nc2c(O)c3ccccc3oc2=O)cc1C`, the INHIBITION is reported as -43.7%. For the compound `Cn1cc(CCNC(=O)NC2CCN(Cc3ccccn3)CC2)cn1`, the INHIBITION turned out to be 16.8%. To `COCCN1CCC2(CC1)CC(N1CCOCC1)c1cc(C)ccc12` (stereo not given) belongs 87.4%. `CN(Cc1ccc(F)cc1)CC1(O)CCCN(CC(C)(C)C)C1=O` (stereo not given): the INHIBITION worked out at 28.5%. For `CCc1ocnc1C(=O)N1CCCC1c1noc(C(C)C)n1` (stereo not given) the value was 11.7%; for `Cc1ccc(CN2Cc3nnn(C)c3C(COCc3ccccn3)C2)s1` (stereo not given), -37.9%. Consider `CC(C)CCn1cc(C(C(=O)O)N2CCC(N3CCSCC3)CC2)cn1` (stereo not given), for which the INHIBITION was 3.06%. For `CNC(=O)Cc1noc(Cc2ccc3c(c2)CCCC3)n1` the value was 15.9%; for `c1cnn(CC2CCCCN2c2ncnc3sccc23)c1` (stereo not given), 18.2%. To `Oc1cccc(CN2CCN(c3nccc(CCC(F)(F)F)n3)CC2)c1` belongs 74.7%; to `Cc1ccc(C(=O)N2CCCCC2c2[nH]ncc2S(C)(=O)=O)cn1` (stereo not given), 24.8%.

Consider `CCOCc1ccccc1NC(=O)NCC(C)(O)c1cc(C)oc1C` (stereo not given), for which the INHIBITION came out at 85.5%. To `Cc1ncc(C(=O)NC2CCc3nccn3C2)c(C(C)C)n1` (stereo not given) belongs 11.6%; to `c1cc(-c2cnccn2)cc(-c2ccn(CCN3CCCC3)n2)c1`, 55.1%; to `c1ccc(-c2nnc3n2CCN(Cc2ccc4c(c2)OCCO4)C3)cc1`, 33.7%. For `Cc1nc(C)n(CC2CCCCN2Cc2nnc(-c3ccco3)o2)n1` (stereo not given) the value was -9.07%; for `CN(CC1(O)CCN(c2ccnc3ccncc23)CC1)C(=O)CCN`, -5.78%; for `Cc1noc(C)c1CN1CCCCC1CCc1ccc(O)cc1` (stereo not given), 12.6%. `CCc1c(C(=O)O)nnn1-c1cccc(C)c1C`: the INHIBITION is given as 6.09%. Turning to `CCN(CC)C(=O)CN1CCc2c(nc(C3CCNCC3)nc2NC)C1`, the INHIBITION was -3.94%. On to `CC(C)[C@@H]1CN(C(=O)NCc2ccco2)C[C@H]1NS(=O)(=O)N(C)C`, for which the INHIBITION was found to be 62.8%.

As to `Cc1ccc(CN2CC[C@@H](NC(=O)c3cccnc3)[C@H](O)C2)s1`, the INHIBITION amounted to -10.9%.

As for `CC(Cn1ccnc1)NC(=O)NCc1cccnc1OC1CCCC1` (stereo not given), the INHIBITION is on record as 17.4%.

Consider `Cc1nnsc1CN1CC[C@@](O)(C2CCC2)[C@H](C)C1`, for which the INHIBITION is reported as 66.7%. To `COc1cccc2c3c(c(=O)[nH]c12)CC(C)(C)O3` belongs -6.18%; to `CC(C)(C)NC(=O)c1ccccc1NC(=O)c1ccncc1`, 30.1%; to `O=C(Nc1ncc[nH]1)c1cc(-c2cccnc2)n[nH]1`, 57%. For `CC(=O)NCC1CCN(CC2CCOc3ccccc3C2)CC1` (stereo not given) the value was 37.8%. For `c1ccc2c(c1)COC1(CCCCC1)N2` the value was -30%; for `Cc1cnc(N2CCN(C(C)C(N)=O)CC2)nc1` (stereo not given), 19%; for `COc1cc(N2CCOC(c3ccc(F)cc3)C2)ncn1` (stereo not given), 55.2%. On to `COC(=O)C(C)(C)NC(=O)c1cc(COc2ccccc2OC)[nH]n1`, for which the INHIBITION is recorded as -3%. With `CC(C)C(Sc1nnc(NC2CC2)s1)C(=O)NCc1cccnc1` (stereo not given), the INHIBITION is listed as -26.7%. To `CCn1ccc(NC(=O)CCc2c(C)noc2C)n1` belongs 38.7%. To `COCC1CCN(C(=O)c2cn(Cc3ccccc3C(F)(F)F)nn2)C1` (stereo not given) belongs -49.3%; to `CCS(=O)(=O)CC(=O)NC(C)c1ccc(OCCC(C)C)cc1` (stereo not given), 15.4%. Regarding `Cc1cc(C(=O)N2CC[C@@H](N(C)C)[C@@H]2Cc2ccccc2)no1`, the INHIBITION came out at -2.35%.

For `O=C([C@H]1C[C@H]2[C@H](CCN2Cc2cccs2)O1)N1CCOCC1`, the INHIBITION is listed as 24.8%.

`Cc1c(C2N3CC4(C)CN2CC(C)(C3)C4=O)[nH]c(=O)[nH]c1=O` (stereo not given): the INHIBITION was 46.6%.

As to `CN(C)S(=O)(=O)N1C[C@@H]2CN(Cc3ccoc3)CCO[C@@H]2C1`, the INHIBITION turned out to be 23.6%.

Turning to `CC(C)(CN)NS(=O)(=O)c1c(F)cccc1F`, the INHIBITION was found to be -4.62%. To `CS(=O)(=O)N1CCC(NC(=O)COc2ccc(Cl)c(Cl)c2)CC1` belongs 27.4%; to `COCCN1C[C@@H]2CC[C@H]1CN(CC(=O)Nc1ccn(C)n1)C2`, 21.2%; to `COc1cc(CNCC2CNc3ccnn3C2)ccn1` (stereo not given), 23.7%. Turning to `CCCn1ncc2c(C(=O)NC(C)Cn3cccn3)cc(C3CC3)nc21` (stereo not given), the INHIBITION was -24.1%. For `CCc1nnsc1C(=O)N(C)Cc1nnc2n1CCC2` the value was 22.9%; for `CN(C)C(=O)CN1CCn2cc(Cn3cccn3)nc2C1`, 38.5%.
